Experimental data taken from PubChem BioAssay.
Calls of active or inactive are those of the source. Unless noted, the rule behind the calls is not given here.

What was measured:
[1] = A549 cell viability effects, profiling panel, calcein-AM fluorescence, 48 h, basal (AID 1162); settings: higher = more signal; note: test concentration not given here
[2] = adipocyte viability effects, profiling panel, cell-based, 3T3-L1 adipocytes, calcein-AM fluorescence, 48 h, basal (AID 1163); settings: 3T3-L1 adipocytes viability, higher = more signal; note: test concentration not given here
[3] = HepG2 cell viability effects, profiling panel, calcein-AM fluorescence, 48 h, basal (AID 1164); settings: higher = more signal; note: test concentration not given here
[4] = MM1S cell viability effects, profiling panel, calcein-AM fluorescence, 48 h, basal (AID 1165); settings: higher = more signal;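 note: viability of MM1S multiple myeloma cells under basal unstimulated conditions; test concentration not given here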
[5] = basal RPMI8226 viability, no added stimulus, profiling panel, cell-based, calcein-AM fluorescence, 48 h, PK04 Diversity Set (AID 1166); settings: RPMI8226 myeloma viability, higher = more signal;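 note: cells grown under basal conditions without added stimulus; test concentration not given here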
[6] = basal HepG2 mitochondrial membrane potential changes, profiling panel, cell-based, JC-1 fluorescence, 24 h, 100 nL compound (AID 1167); settings: higher = more signal; note: test concentration not given here
[7] = basal 3T3-L1 adipocyte mitochondrial potential changes, profiling panel, cell-based, JC-1 fluorescence, 3T3-L1 adipocytes, 24 h, 100 nL compound (AID 1168); settings: JC-1 mitochondrial fluorescence, higher = more signal, called active from +8 up or from −8 down; note: test concentration not given here
[8] = basal RPMI8226 mitochondrial membrane potential changes, profiling panel, cell-based, JC-1 fluorescence, 24 h, 100 nL compound (AID 1169); settings: RPMI8226 myeloma, JC-1 mitochondrial potential fluorescence, higher = more signal; note: test concentration not given here
[9] = basal MM1S mitochondrial membrane potential changes, profiling panel, cell-based, JC-1 fluorescence, 24 h, 100 nL compound (AID 1170); settings: higher = more signal; note: test concentration not given here
[10] = A549 lung cancer cell viability effects, profiling panel, resazurin fluorescence, 24 h, PK04 Diversity Set (AID 1171); settings: higher = more signal, called active from +8 up or from −8 down; note: test concentration not given here
[11] = HepG2 liver cancer cell viability effects, profiling panel, resazurin fluorescence, 24 h, PK04 Diversity Set (AID 1172); settings: higher = more signal; note: test concentration not given here
[12] = basal S. cerevisiae growth modulation, no modifier, primary screen, OD600, strain BY4716, 24 h, basal condition (AID 1173); settings: OD600, 24 h, higher = more signal, called active from +8 up or from −8 down
[13] = MM1S myeloma cell viability, profiling panel, resazurin fluorescence, basal, 24 h, PK04 Diversity Set (AID 1174); settings: higher = more signal, called active from +8 up or from −8 down;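 note: MM1S multiple myeloma cell line; test concentration not given here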
[14] = target: Dihydroorotate dehydrogenase (quinone), mitochondrial (Plasmodium falciparum (isolate 3D7)) (UniProt Q08210); assay: PfDHODH enzyme inhibitors, primary screen, biochemical, C-terminal His tag, absorbance 600 nm (AID 1175); settings: DCIP absorbance 600 nm, higher = more signal, called active from +8 up or from −8 down;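 note: recombinant parasite enzyme with a five histidine tag at its C terminus; test concentration not given here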
Sequence of Dihydroorotate dehydrogenase (quinone), mitochondrial (Plasmodium falciparum (isolate 3D7)) (Q08210 whole entry, looked up): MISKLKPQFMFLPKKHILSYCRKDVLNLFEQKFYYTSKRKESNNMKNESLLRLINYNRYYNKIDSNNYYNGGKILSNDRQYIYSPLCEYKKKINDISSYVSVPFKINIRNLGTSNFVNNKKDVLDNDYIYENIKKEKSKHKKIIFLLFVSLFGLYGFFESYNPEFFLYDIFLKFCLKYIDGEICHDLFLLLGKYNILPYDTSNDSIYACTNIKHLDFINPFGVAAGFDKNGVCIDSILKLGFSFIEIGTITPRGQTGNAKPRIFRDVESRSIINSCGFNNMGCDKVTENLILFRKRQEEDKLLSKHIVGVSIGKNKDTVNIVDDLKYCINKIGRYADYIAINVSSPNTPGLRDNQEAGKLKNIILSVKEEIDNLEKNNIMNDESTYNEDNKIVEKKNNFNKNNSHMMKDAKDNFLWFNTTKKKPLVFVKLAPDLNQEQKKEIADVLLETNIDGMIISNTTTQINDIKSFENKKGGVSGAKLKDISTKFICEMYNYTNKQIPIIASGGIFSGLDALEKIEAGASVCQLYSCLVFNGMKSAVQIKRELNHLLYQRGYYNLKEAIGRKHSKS

[15] = P. aeruginosa biofilm formation inhibitors, primary screen, strain PAO1, LB-PBS medium, absorbance 600 nm (AID 1176); note: test concentration not given here; settings: P. aeruginosa PAO1 growth/biofilm, A600, 12 h; higher = more signal
[16] = S. cerevisiae RM11-1a growth modifiers, primary screen, strain RM11-1a, OD600, basal, 24 h (AID 1177); settings: OD600, 24 h, higher = more signal, called active from +8 up or from −8 down;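 note: cultures grown under basal conditions with no added stressor; test concentration not given here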
[17] = E. coli acrAB mutant growth effects, primary screen, E. coli filamentation inducers, strain DRC39, OD650, 24 h (AID 1178); settings: higher = more signal, called active from +8 up or from −8 down;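 note: growth measured as culture turbidity by optical density at 650 nm; test concentration not given here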
[18] = E. coli acrAB mutant growth effects, primary screen, E. coli filamentation inducers, strain DRC39, OD650, 48 h (AID 1179);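 note: screen aims at cell division blockers that make cells filament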; settings: E. coli DRC39 delta-acrAB growth, higher = more signal, called active from +8 up or from −8 down
[19] = RPMI8226 myeloma cell viability, profiling panel, resazurin fluorescence, basal, 24 h, PK04 Diversity Set (AID 1180); settings: higher = more signal;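 note: RPMI8826 multiple myeloma cell line at 5000 cells per well; test concentration not given here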
[20] = target: E3 ubiquitin-protein ligase XIAP (Homo sapiens) (UniProt P98170); assay: XIAP binders, primary screen, biophysical, small-molecule microarray, fluorescence 635 nm (AID 1181); settings: small-molecule microarray binding, higher = more signal;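 note: score merges 667 nm emission and signal to noise over triplicate slides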
Sequence of E3 ubiquitin-protein ligase XIAP (Homo sapiens) (P98170 whole entry, looked up): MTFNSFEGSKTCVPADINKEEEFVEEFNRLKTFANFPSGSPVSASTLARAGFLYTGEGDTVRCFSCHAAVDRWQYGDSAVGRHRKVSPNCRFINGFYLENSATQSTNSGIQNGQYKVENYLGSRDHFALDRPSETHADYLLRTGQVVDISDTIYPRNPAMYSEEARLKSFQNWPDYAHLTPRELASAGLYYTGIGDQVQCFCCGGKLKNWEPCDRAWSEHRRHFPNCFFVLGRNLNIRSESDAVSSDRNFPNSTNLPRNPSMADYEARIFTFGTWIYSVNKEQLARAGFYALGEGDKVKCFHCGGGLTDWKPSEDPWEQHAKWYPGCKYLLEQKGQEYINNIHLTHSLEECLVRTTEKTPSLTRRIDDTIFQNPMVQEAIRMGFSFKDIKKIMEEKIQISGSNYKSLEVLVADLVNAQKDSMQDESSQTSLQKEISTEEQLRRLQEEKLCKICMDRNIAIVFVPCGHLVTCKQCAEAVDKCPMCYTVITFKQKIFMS

| SMILES | z-score [1] | z-score [2] | z-score [3] | z-score [4] | z-score [5] | z-score [6] | z-score [7] | z-score [8] | z-score [9] | z-score [10] | z-score [11] | z-score [12] | z-score [13] | composite z-score [14] | z-score [15] | z-score [16] | z-score [17] | z-score [18] | z-score [19] | composite z-score [20] |
| --- | --- | --- | --- | --- | --- | --- | --- | --- | --- | --- | --- | --- | --- | --- | --- | --- | --- | --- | --- | --- |
| CCCC[C@@H](O)C1=C(COc2ccccc2)C[C@H]2C(=O)N(C)C(=O)[C@H]2[C@H]1CO | 0.683 | 0.0659 | 1.54 | 0.196 | 0.131 | 1.11 | 0.56 (inactive) | 0.547 | -2.03 | -0.703 (inactive) | -0.0624 | -3.78 (inactive) | 0.147 (inactive) | -1.85 (inactive) | 0.613 (inactive) | -3.3 (inactive) | 1.6 (inactive) | 1.41 (inactive) | 0.296 | -0.127 |
| COCCOC(=O)N1C(=O)[C@@]2(c3cc(C#CCCO)ccc31)[C@H](C(=O)Nc1nc3ccccc3s1)[C@H]1C(=O)O[C@H](c3ccccc3)[C@H](c3ccccc3)N1[C@@H]2c1ccccc1OCCO | -0.216 | 0.121 | -1.1 | -0.965 | -0.333 | -3.13 | -0.372 (inactive) | -0.183 | -0.744 | 0.513 (inactive) | 0.316 | 2.04 (inactive) | -0.459 (inactive) | 1.1 (inactive) | 1.7 (inactive) | 1.91 (inactive) | -0.0306 (inactive) | -0.339 (inactive) | -1.28 | -0.115 |
| CC(C)N1C(=O)C[C@@](C(=O)NCCCN(C)C)(c2ccc([N+](=O)[O-])cc2)[C@H]1c1ccc(CO)cc1 | 0.173 | 0.165 | -0.093 | -0.367 | 0.768 | -0.459 | -1.18 (inactive) | 0.701 | 0.169 | -0.28 (inactive) | 0.0314 | -0.67 (inactive) | -1.21 (inactive) | 0.352 (inactive) | 0.745 (inactive) | -0.379 (inactive) | -0.328 (inactive) | -1.02 (inactive) | -0.198 | -0.267 |
| C=C[C@@H](OC)[C@H](OC(=O)Nc1ccc(SC)cc1)c1ccc(O)c(F)c1 | -0.247 | -0.19 | -0.419 | -1.4 | -0.515 | -2.52 | 1.47 (inactive) | -0.362 | -0.317 | -0.637 (inactive) | -0.626 | -2.65 (inactive) | -0.807 (inactive) | 0.592 (inactive) | 1.22 (inactive) | 1.95 (inactive) | -0.881 (inactive) | -1.19 (inactive) | -0.649 | -0.117 |
| NC(=O)N1C(=O)C2C(C1=O)C1C=C(CCCO)C2C(c2cccs2)N1Cc1cccc(OC(F)(F)F)c1 (stereo not given) | 0.604 | 0.151 | -0.4 | -2.98 | -1.11 | -0.339 | -0.678 (inactive) | 0.146 | 1.37 | 0.48 (inactive) | 0.0214 | -3.57 (inactive) | -0.637 (inactive) | -0.376 (inactive) | -0.223 (inactive) | 0.199 (inactive) | -0.205 (inactive) | -0.692 (inactive) | -0.18 | 0.195 |
| COC(=O)c1cn(C[C@@H](Cc2ccccc2)NC(=O)N[C@H](CO)CCc2oc(C(C)=O)c(C(=O)OC)c2C(=O)OC)nn1 | -0.282 | 0.53 | -0.0248 | 0.408 | 0.206 | 0.629 | 1.09 (inactive) | -0.0706 | 0.962 | 0.0604 (inactive) | 0.0852 | -1.3 (inactive) | 0.438 (inactive) | 0.223 (inactive) | -0.227 (inactive) | -0.504 (inactive) | 1.3 (inactive) | 0.604 (inactive) | -0.181 | -0.02 |
| CCOC(=O)C[C@H]1[C@H](OC(=O)c2ccc(C(=O)c3ccccc3)cc2)[C@@H](NC(=O)Cc2ccc(OC)cc2)c2cc(OCCCO)ccc2N1C(=O)c1ccccc1 | 0.0281 | -0.005 | 0.544 | -0.272 | -0.399 | 0.425 | -0.386 (inactive) | 0.428 | -0.107 | 0.69 (inactive) | 0.0566 | 0.29 (inactive) | -0.292 (inactive) | -0.517 (inactive) | 0.325 (inactive) | -0.193 (inactive) | -0.307 (inactive) | -0.215 (inactive) | -0.268 | 0.169 |
| C=C(COC)C(=O)CC[C@@H](OC(=O)c1cccnc1)c1ccc(OCCO)cc1 | -0.1 | -0.486 | -0.419 | -2.55 | -1.29 | -1.89 | 0.42 (inactive) | 0.829 | -0.374 | -0.284 (inactive) | 0.379 | -16 (active) | 0.556 (inactive) | -3.49 (inactive) | 0.178 (inactive) | -0.499 (inactive) | 0.864 (inactive) | 0.441 (inactive) | 0.221 | -0.184 |
